Data on 37 compounds can be found in PubChem BioAssay (NCATS).

Records with an inconclusive call do not appear. Activity calls are given as the source filed them. Unless noted, calls follow the shape of the dose curve; as a rule, active = well fitted curve in the direction sought with a large enough effect; inconclusive = small, poorly fitted or top-dose-only effect, or another doubt; inactive = no such curve, though single readings can be large; an effect the other way counts as inactive or inconclusive.

Test [1] addresses Cytochrome P450 2D6 (Homo sapiens) (UniProt P10635). The experiment in a line: Cytochrome P450 family 2 subfamily D member 6 (CYP2D6) small molecule antagonists: luciferase biochemical (cell-free) qHTS assay (AID 1645840; active = well fitted curve in the direction sought with a large enough effect in the repeat runs; an effect the other way counts as inactive or inconclusive; also: nearly all actives have a fitted effect of over 55% in size; also: potency is read from the fitted curve at half-maximal effect). The procedure, abridged:
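P450-Glo luminescent screen: recombinant CYP2D6 enzyme–proluciferin substrate mix preincubated with compound 10 min at room temperature, then NADPH regeneration added for 1 h at room temperature. Detection reagent added for 20 min; luciferin light read as relative luminescence units.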

The target of test [2] is Cytochrome P450 2C9 (Homo sapiens) (UniProt P11712). Description: Cytochrome P450 family 2 subfamily C member 9 (CYP2C9) small molecule antagonists: luciferase biochemical (cell-free) qHTS assay (AID 1645842; active = well fitted curve in the direction sought with a large enough effect in the repeat runs; an effect the other way counts as inactive or inconclusive; also: nearly all actives have a fitted effect of over 55% in size; also: potency is read from the fitted curve at half-maximal effect). A digest of the protocol:
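Luminescence, after 20 min with luciferin detection reagent, reflected CYP2C9 turnover during a 1 h NADPH-driven reaction at 37C. Enzyme-substrate mix contained 0.4% bovine serum albumin and was preincubated with compound 10 min at room temperature.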
A general note: In qHTS, concentration-response curves come from the screen itself.

A short description of test [3]: Primary qHTS for inhibitors of nuclear receptor binding SET domain protein 2 (NSD2) in an isogenic RCH-ACV NSD2 p.E1099K mutant (9B) (AID 1645876). Also: nearly all actives have a fitted effect of over 70% in size. Also: potency is read from the fitted curve at half-maximal effect.
In a further test the target is Papain (Carica papaya) (UniProt P00784). The experiment in a line: Primary qHTS assay for inhibitors of the protease papain (AID 1645873).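 Also: papain turnover of Z-FR-AMC read as the AMC fluorescence gain over 10 min; series mostly up to about 50 µM.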
Test [4] is described as follows: Primary qHTS for inhibitors of nuclear receptor binding SET domain protein 2 (NSD2) in an RCH-ACV wild type WT cells (2C) (AID 1645877). Also: nearly all actives have a fitted effect of over 70% in size. Also: potency is read from the fitted curve at half-maximal effect.
For test [5], the target named is Rap guanine nucleotide exchange factor 3 (Homo sapiens) (UniProt O95398). The experiment in a line: Confirmatory qHTS for agonist of cAMP-regulated guanine nucleotide exchange factor 3 (EPAC1) (AID 1645881).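 Also: EPAC1 catalysed release of BODIPY-GDP from Rap1B seen as fluorescence loss; nearly all actives have a fitted effect of over 75% in size.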
Test [6] deals with Rap guanine nucleotide exchange factor 4 (Homo sapiens) (UniProt Q8WZA2). The experiment in a line: Confirmatory qHTS for agonist of cAMP-regulated guanine nucleotide exchange factor 4 (EPAC2) (AID 1645884).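 Also: nucleotide exchange releases bodipy-GDP from Rap1 and this lowers its fluorescence; nearly all actives have a fitted effect of over 65% in size.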
Rap guanine nucleotide exchange factor 4 (Homo sapiens), sequence (Q8WZA2 whole entry, looked up): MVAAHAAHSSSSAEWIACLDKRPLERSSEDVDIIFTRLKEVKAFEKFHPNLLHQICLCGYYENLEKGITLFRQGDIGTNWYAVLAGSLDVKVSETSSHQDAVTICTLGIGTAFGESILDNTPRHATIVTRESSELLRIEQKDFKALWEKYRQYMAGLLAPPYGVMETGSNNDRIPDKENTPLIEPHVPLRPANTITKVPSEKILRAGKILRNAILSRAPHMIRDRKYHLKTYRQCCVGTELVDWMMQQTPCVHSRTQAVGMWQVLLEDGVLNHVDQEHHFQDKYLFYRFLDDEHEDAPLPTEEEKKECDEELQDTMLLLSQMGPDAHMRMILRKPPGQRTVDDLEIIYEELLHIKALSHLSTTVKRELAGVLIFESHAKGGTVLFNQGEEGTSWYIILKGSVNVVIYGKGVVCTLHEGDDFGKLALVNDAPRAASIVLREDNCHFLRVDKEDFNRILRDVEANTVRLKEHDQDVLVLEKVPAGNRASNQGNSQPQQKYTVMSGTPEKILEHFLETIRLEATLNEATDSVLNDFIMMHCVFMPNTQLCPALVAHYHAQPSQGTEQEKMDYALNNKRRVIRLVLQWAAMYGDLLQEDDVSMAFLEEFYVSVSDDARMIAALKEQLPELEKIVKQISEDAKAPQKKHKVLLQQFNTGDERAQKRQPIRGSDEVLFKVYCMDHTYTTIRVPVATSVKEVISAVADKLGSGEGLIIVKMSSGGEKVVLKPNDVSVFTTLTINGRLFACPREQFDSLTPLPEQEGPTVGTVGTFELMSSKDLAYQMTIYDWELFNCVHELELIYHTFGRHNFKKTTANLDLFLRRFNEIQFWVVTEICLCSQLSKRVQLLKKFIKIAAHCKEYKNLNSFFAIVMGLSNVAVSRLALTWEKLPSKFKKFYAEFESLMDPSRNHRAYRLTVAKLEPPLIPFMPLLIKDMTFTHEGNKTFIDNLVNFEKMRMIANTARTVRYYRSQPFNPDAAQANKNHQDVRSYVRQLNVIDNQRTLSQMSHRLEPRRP

Cytochrome P450 2D6 (Homo sapiens), sequence (P10635 whole entry, looked up): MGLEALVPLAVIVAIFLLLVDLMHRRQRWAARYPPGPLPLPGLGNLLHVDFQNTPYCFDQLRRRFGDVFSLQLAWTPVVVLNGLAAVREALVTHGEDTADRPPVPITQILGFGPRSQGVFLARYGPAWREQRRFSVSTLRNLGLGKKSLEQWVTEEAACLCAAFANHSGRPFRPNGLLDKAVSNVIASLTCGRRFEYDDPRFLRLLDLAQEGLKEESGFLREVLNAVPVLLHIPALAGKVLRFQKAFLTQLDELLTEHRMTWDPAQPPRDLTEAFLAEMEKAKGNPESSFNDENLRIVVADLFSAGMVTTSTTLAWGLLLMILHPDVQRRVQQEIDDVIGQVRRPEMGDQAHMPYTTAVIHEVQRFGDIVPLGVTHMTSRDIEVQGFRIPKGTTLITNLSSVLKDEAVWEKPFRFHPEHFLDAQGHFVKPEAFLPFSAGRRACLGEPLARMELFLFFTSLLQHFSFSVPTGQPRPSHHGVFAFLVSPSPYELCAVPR
Cytochrome P450 2C9 (Homo sapiens), sequence (P11712 whole entry, looked up): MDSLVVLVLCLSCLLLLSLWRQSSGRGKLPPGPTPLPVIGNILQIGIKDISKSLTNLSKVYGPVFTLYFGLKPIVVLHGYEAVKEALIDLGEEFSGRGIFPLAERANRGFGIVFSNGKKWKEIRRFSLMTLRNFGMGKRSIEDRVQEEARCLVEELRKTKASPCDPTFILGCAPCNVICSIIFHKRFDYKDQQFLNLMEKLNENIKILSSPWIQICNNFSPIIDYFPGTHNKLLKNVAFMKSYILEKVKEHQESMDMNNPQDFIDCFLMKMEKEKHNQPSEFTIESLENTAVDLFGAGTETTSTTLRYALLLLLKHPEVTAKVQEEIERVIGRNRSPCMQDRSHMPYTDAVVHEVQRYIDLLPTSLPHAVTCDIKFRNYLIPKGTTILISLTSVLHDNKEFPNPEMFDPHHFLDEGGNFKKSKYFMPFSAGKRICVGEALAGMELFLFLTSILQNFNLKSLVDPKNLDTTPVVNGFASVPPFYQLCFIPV
Papain (Carica papaya), sequence (P00784 whole entry, looked up, the tested form may be a part): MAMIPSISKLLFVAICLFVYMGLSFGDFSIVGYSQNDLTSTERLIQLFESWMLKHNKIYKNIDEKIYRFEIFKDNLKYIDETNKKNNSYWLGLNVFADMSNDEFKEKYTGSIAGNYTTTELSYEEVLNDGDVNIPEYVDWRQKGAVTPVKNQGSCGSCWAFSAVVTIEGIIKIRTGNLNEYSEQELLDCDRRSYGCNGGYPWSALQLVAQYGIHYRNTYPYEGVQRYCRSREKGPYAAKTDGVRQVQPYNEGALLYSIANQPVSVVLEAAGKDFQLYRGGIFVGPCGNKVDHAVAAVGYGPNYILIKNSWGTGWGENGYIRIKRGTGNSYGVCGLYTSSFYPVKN
Rap guanine nucleotide exchange factor 3 (Homo sapiens), sequence (O95398 whole entry, looked up): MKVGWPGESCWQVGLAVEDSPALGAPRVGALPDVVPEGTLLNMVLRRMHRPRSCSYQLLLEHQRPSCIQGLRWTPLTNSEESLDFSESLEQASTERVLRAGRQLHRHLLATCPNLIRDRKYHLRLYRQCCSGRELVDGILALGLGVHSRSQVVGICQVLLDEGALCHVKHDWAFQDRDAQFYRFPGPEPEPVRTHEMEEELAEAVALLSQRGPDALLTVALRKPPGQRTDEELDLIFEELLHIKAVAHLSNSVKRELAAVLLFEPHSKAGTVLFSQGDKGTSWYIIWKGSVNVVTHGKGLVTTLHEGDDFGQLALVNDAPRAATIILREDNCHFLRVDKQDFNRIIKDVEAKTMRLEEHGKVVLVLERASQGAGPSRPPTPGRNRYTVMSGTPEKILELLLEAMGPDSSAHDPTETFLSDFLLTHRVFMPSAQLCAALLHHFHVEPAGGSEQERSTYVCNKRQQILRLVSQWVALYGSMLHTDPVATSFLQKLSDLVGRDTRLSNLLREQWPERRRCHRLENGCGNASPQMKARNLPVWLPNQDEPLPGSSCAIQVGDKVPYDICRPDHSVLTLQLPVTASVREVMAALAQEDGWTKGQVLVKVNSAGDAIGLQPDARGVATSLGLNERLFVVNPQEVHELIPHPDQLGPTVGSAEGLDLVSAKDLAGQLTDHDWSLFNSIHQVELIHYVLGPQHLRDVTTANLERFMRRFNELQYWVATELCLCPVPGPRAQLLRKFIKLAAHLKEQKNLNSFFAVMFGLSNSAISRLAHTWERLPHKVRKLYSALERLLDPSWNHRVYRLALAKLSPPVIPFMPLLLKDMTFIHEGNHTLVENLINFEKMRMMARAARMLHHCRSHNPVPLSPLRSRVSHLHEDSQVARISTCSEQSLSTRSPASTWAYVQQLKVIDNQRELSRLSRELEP

On to `NCC(=O)CCC(=O)O`, for which the Potency entry in test [1], in test [2] and in test [3] was “inactive” each time.
Take `CN1[C@@H]2CC[C@H]1CC(OC(=O)C(O)c1ccccc1)C2` (stereo not given in full): the Potency entry in test [1], in test [2] and in test [3] was “inactive” in each case.
As for `CC12CCC(CC1)C(C)(C)O2`, the Potency result in test [1], in test [2] and in test [3] was “inactive” in each case.
`CN1CCC[C@@H]1Cc1c[nH]c2ccc(CCS(=O)(=O)c3ccccc3)cc12`: the Potency in test [1] and in test [2] was 13.8 µM (active) throughout. Besides, the Potency result (with Papain (Carica papaya); in test [3]; in test [4]) was “inactive” each time.
For the compound `N[C@H](C(=O)O)c1ccc(O)cc1`, the Potency result in test [1], in test [2] and in test [3] was “inactive” in each case.
Regarding `CCN(CC)C(C)CN1c2ccccc2Sc2ccccc21` (stereo not given), the Potency in test [1] is 19.5 µM (active). Also, the Potency result (in test [2]; with Papain (Carica papaya); in test [3]; in test [4]; in test [5]; in test [6]) was “inactive” each time.
Take `CC1(C)CO[C@@H](CC(=O)O)CN1`: the Potency result in test [1], in test [2] and in test [3] was “inactive” in each case.
On to `O=S(=O)(O)NC1CCCCC1`, for which the Potency result in test [1], in test [2], in test [3] and in test [4] was “inactive” each time.
As for `C[C@@H]1CCN(C(=O)[C@H](CCCN=C(N)N)NS(=O)(=O)c2cccc3c2NC[C@H](C)C3)[C@@H](C(=O)O)C1`, the Potency result in test [1], in test [2] and in test [3] was “inactive” throughout.
As to `CCCCN(CCCC)CCCOC(=O)c1ccc(N)cc1`, the Potency in test [1] was 0.0309 µM (active). The Potency result in test [2] and in test [3] was “inactive” each time.
In the case of `CCn1cc(C(=O)O)c(=O)c2cnc(N3CCNCC3)nc21`, the Potency entry in test [1], in test [2], in test [3] and in test [4] was “inactive” in each case.
On to `O=C(O)CN1C(=O)c2cccc3cccc(c23)C1=O`, for which the Potency result in test [1], in test [2], in test [3] and in test [4] was “inactive” in each case.
Consider `C=CCn1c(=O)n([C@@H]2O[C@H](CO)[C@@H](O)[C@H]2O)c2nc(N)[nH]c(=O)c21`, for which the Potency entry in test [1], in test [2], in test [3] and in test [4] was “inactive” throughout.
In the case of `NS(=O)(=O)c1cc2c(cc1Cl)NC(CSCc1ccccc1)=NS2(=O)=O`, the Potency is 13.8 µM (active) in test [1] and 5.49 µM (active) in test [2]. The Potency result in test [3] and in test [4] was “inactive” throughout.
For `CCC(=O)Nc1ccc(O)cc1`, the Potency result in test [1], in test [2], in test [3] and in test [4] was “inactive” in each case.
As to `CCCCN1CCCC[C@H]1C(=O)Nc1c(C)cccc1C`, the Potency in test [1] was 0.275 µM (active). The Potency result in test [2], in test [3] and in test [4] was “inactive” throughout.
For `O=C(Oc1ccccc1C(=O)O)c1ccccc1O`, the Potency result in test [1], in test [2], in test [3] and in test [4] was “inactive” throughout.
For the compound `CCN(CC)C(=O)Nc1ccc(OCC(O)CNC(C)(C)C)c(C(C)=O)c1` (stereo not given), the Potency entry in test [1], in test [2], in test [3] and in test [4] was “inactive” throughout.
`N[C@@H](CSCCCO)C(=O)O`: the Potency entry in test [1], in test [2], in test [3] and in test [4] was “inactive” in each case.
Regarding `Cc1ncc(COP(=O)(O)O)c(C=O)c1O`, the Potency entry in test [1], in test [2], in test [3] and in test [4] was “inactive” in each case.
Regarding `O=c1[nH]cnc2c1ncn2[C@@H]1O[C@H](CO)[C@@H](O)[C@H]1O`, the Potency result in test [1], in test [2], in test [3] and in test [4] was “inactive” each time.
Regarding `C[C@H]1O[C@@H](n2cc(F)c(=O)[nH]c2=O)[C@H](O)[C@@H]1O`, the Potency result in test [1] and in test [2] was “inactive” throughout. For the same compound, the Potency in test [3] and in test [4] was 20.9 µM (active) throughout.
For the compound `NC1[C@H]2CN(c3nc4c(cc3F)c(=O)c(C(=O)O)cn4-c3ccc(F)cc3F)C[C@@H]12` (stereo not given in full), the Potency entry in test [1] and in test [2] was “inactive” each time. Also, the results for the Potency in test [3] and in test [4] were 2.99 µM (active) and 5.31 µM (active), respectively.
`C[C@H]1O[C@H](O[C@H]2[C@H](O)[C@@H](O)[C@@H](O[C@H]3[C@H](O)[C@@H](O)[C@H](O)O[C@@H]3CO)O[C@@H]2CO)[C@H](O)[C@@H](O)[C@@H]1N[C@H]1C=C(CO)[C@@H](O)[C@H](O)[C@H]1O`: the Potency result in test [1], in test [2], in test [3] and in test [4] was “inactive” throughout.
With `Nc1ccc(S(=O)(=O)Nc2ccccc2)cc1`, the Potency result in test [1], in test [2], in test [3] and in test [4] was “inactive” in each case.
As to `Nc1ccc(S(=O)(=O)Nc2nccs2)cc1`, the Potency result in test [1], in test [2], in test [3] and in test [4] was “inactive” throughout.
As for `Oc1cccc(O)c1`, the Potency entry in test [1], in test [2], in test [3] and in test [4] was “inactive” each time.
As to `NC(=O)c1ncn([C@@H]2O[C@H](CO)[C@@H](O)[C@H]2O)c1N`, the Potency entry in test [1], in test [2], in test [3] and in test [4] was “inactive” throughout.
For `CC[C@@]1(c2ccccc2)NC(=O)N(C)C1=O`, the Potency result in test [1], in test [2], in test [3] and in test [4] was “inactive” throughout.
On to `CC(=O)CCC(=O)O`, for which the Potency entry in test [1], in test [2], in test [3] and in test [4] was “inactive” in each case.
Take `CC(O)COc1ccccc1` (stereo not given): the Potency entry in test [1], in test [2], in test [3] and in test [4] was “inactive” in each case.
On to `N[C@H]1C(O)O[C@H](CO)[C@@H](O)[C@@H]1O` (stereo not given in full), for which the Potency result in test [1], in test [2], in test [3] and in test [4] was “inactive” throughout.
For the compound `O=C1c2c(O)cccc2Cc2cccc(O)c21`, the Potency entry in test [1], in test [2], in test [3] and in test [4] was “inactive” throughout.
In the case of `O=C(O)CC(O)C(=O)O` (stereo not given), the Potency entry in test [1], in test [2], in test [3] and in test [4] was “inactive” each time.
As to `CC(=O)O[C@@]12CO[C@@H]1C[C@H](O)[C@@]1(C)C(=O)[C@H](O)C3=C(C)[C@@H](OC(=O)[C@H](O)[C@@H](NC(=O)OC(C)(C)C)c4ccccc4)C[C@@](O)([C@@H](OC(=O)c4ccccc4)[C@H]21)C3(C)C`, the Potency entry in test [1] and in test [2] was “inactive” throughout. In addition, the Potency in test [3] was 0.0027 µM (active); in test [4], 0.0021 µM (active).
With `Cc1cccc(C)c1NC(=O)CN(CC(=O)O)CC(=O)O`, the Potency entry in test [1], in test [2], in test [3] and in test [4] was “inactive” each time.
For the compound `CC(O)CN(CCN(CC(C)O)CC(C)O)CC(C)O` (stereo not given), the Potency entry in test [1], in test [2], in test [3] and in test [4] was “inactive” each time.
